This note sets out measurements from the supplement of paper PMC10646978.

± gives the standard deviation.

Common to all, as to details: modulator concentration 10 µM
The test system of test [1] is RAW-Dual (murine macrophage reporter line). The test is described as follows: NF-kB reporter (SEAP) activity fold change vs agonist alone; higher = enhanced NF-kB activity. Put shortly: (§1)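 RAW-Dual murine macrophage reporter cells were plated at 50 000 per well in 384-well plates, pin-transferred compound to 10 μM final, and pre-incubated for 1 hour at 37 °C before a PRR agonist was added and the cells incubated overnight. NF-κB activity was read from supernatant SEAP with QUANTI-Blue at 620 nm absorbance, and IRF activity from Lucia luciferase with QUANTI-Luc by luminescence. Each signal was expressed as fold change by dividing by the mean agonist-only control on the same plate. Two replicate plates were averaged, with errors obtained by propagation.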

Test [2] has the same test system. As to the kind of experiment: IRF reporter (Lucia luciferase) activity fold change vs agonist alone; higher = enhanced IRF activity. Summed up: as §1
The test system is the same in test [3]. The test is described as follows: viability score (confluency relative to resting cells, overnight) (fraction); higher = more viable, active = viable (0.7 or more). Summed up: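 Two confluency masks, generated with IncuCyte software over all imaged wells, were applied to IncuCyte images of RAW-Dual macrophages. The cells, in 384-well plates, had been exposed overnight to 10 μM final compound. The viability score is confluency as a fraction of resting cells, and a compound met the cutoff only with both masks above 70% of resting cells.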

Setting [4] is: agonist: CpG ODN 1826 0.5 ug/mL.

Consider `CCOc1ccc(CC(=O)NC2(c3nc(-c4ccccc4)no3)CCCCC2)cc1OCC`, for which the NF-kB reporter stood at 0.697 ± 0.031 in test [1] (setting [4]), 1.02 ± 0.095 in test [1] (agonist: LPS 0.1 ug/mL) and 0.93 ± 0.058 in test [1] (agonist: MPLA […]). The IRF reporter was 1.03 ± 0.049 in test [2] (agonist: 3'3'-cGAMP 10 ug/mL), 1.24 ± 0.32 in test [2] (agonist: LPS 0.1 ug/mL) and 1.3 ± 0.37 in test [2] (agonist: MPLA […]). For the same compound, the viability score in test [3] was 0.979 (active).

As for `CCOC(=O)C1=C(C)NC(C)=C(C(=O)OCC)C1c1ccco1`, the figures for the NF-kB reporter in test [1] (setting [4]), in test [1] (agonist: LPS 0.1 ug/mL) and in test [1] (agonist: MPLA […]) were 1.03 ± 0.09, 1.01 ± 0.066 and 1.14 ± 0.087, respectively. Further, the IRF reporter stood at 0.82 ± 0.16 in test [2] (agonist: 3'3'-cGAMP 10 ug/mL), 0.999 ± 0.12 in test [2] (agonist: LPS 0.1 ug/mL) and 0.888 ± 0.28 in test [2] (agonist: MPLA […]). Moreover, the viability score in test [3] is 0.996 (active).

Regarding `CCN(CC)c1ccc(C=NNC(=O)c2ccccc2)c(O)c1`, the NF-kB reporter in test [1] (setting [4]) was found to be 2.34 ± 0.38; in test [1] (agonist: LPS 0.1 ug/mL), 2.11 ± 0.16; in test [1] (agonist: MPLA […]) it was 4.3 ± 0.34. The IRF reporter came out at 0.0729 ± 0.013 in test [2] (agonist: 3'3'-cGAMP 10 ug/mL), 2.18 ± 0.29 in test [2] (agonist: LPS 0.1 ug/mL) and 2.36 ± 0.42 in test [2] (agonist: MPLA […]). The viability score in test [3] is 0.814 (active).

On to `CCCCC(=O)N(Cc1ccc(-c2ccccc2-c2nnn[nH]2)cc1)[C@H](C(=O)O)C(C)C` [Prestw-1735], for which the NF-kB reporter was determined as 1.14 ± 0.14 in test [1] (setting [4]), 0.992 ± 0.075 in test [1] (agonist: LPS 0.1 ug/mL) and 1.05 ± 0.029 in test [1] (agonist: MPLA […]). Moreover, the IRF reporter in test [2] (agonist: 3'3'-cGAMP 10 ug/mL) was determined as 0.687 ± 0.03; in test [2] (agonist: LPS 0.1 ug/mL), 0.705 ± 0.04; in test [2] (agonist: MPLA […]), 0.645 ± 0.071. Further, in test [3], the viability score is 0.998 (active).

Turning to `COc1ccc(-c2oc3ccc(OC)cc3c2C(=O)Nc2ccccc2Cl)cc1`, the NF-kB reporter is 0.872 ± 0.051 in test [1] (setting [4]), 1.05 ± 0.11 in test [1] (agonist: LPS 0.1 ug/mL) and 1.42 ± 0.041 in test [1] (agonist: MPLA […]). The IRF reporter in test [2] (agonist: 3'3'-cGAMP 10 ug/mL) came out at 0.756 ± 0.052; in test [2] (agonist: LPS 0.1 ug/mL) it was 0.865 ± 0.062; in test [2] (agonist: MPLA […]), 1.84 ± 0.28. For the same compound, the viability score in test [3] was 1 (active).

For the compound `CN(C)CCC=C1c2ccccc2COc2ccccc21.Cl`, the NF-kB reporter amounted to 0.758 ± 0.18 in test [1] (setting [4]), 1.01 ± 0.054 in test [1] (agonist: LPS 0.1 ug/mL) and 1.06 ± 0.067 in test [1] (agonist: MPLA […]). Also, the IRF reporter in test [2] (agonist: 3'3'-cGAMP 10 ug/mL) was 0.576 ± 0.031; in test [2] (agonist: LPS 0.1 ug/mL), 1.22 ± 0.21; in test [2] (agonist: MPLA […]) it was 1.17 ± 0.2. Also, the viability score in test [3] is 0.978 (active).

On to `CC(C)Sc1ccc(CC(=O)N2C3C=CCC2CC3)cc1` (stereo unspecified), for which the results for the NF-kB reporter in test [1] (setting [4]), in test [1] (agonist: LPS 0.1 ug/mL) and in test [1] (agonist: MPLA […]) were 0.963 ± 0.12, 1.03 ± 0.082 and 1.08 ± 0.1, respectively. Moreover, the IRF reporter in test [2] (agonist: 3'3'-cGAMP 10 ug/mL) worked out at 1 ± 0.1; in test [2] (agonist: LPS 0.1 ug/mL) it was 1.43 ± 0.11; in test [2] (agonist: MPLA […]), 1.38 ± 0.24. In addition, in test [3], the viability score is 0.877 (active).

Turning to `Cc1ccc(CNC(=O)CN(c2cccc3ccccc23)S(C)(=O)=O)cc1`, the figures for the NF-kB reporter in test [1] (setting [4]), in test [1] (agonist: LPS 0.1 ug/mL) and in test [1] (agonist: MPLA […]) were 0.97 ± 0.078, 1.03 ± 0.098 and 0.957 ± 0.073, respectively. The IRF reporter came out at 1.08 ± 0.031 in test [2] (agonist: 3'3'-cGAMP 10 ug/mL), 1.47 ± 0.28 in test [2] (agonist: LPS 0.1 ug/mL) and 1.07 ± 0.096 in test [2] (agonist: MPLA […]). Also, the viability score in test [3] was 1.01 (active).

With `COC(=O)C1C(=O)C(=CNCc2ccccc2)C(=O)CC1(C)C` (stereo unspecified), the NF-kB reporter was 1.12 ± 0.1 in test [1] (setting [4]), 0.99 ± 0.072 in test [1] (agonist: LPS 0.1 ug/mL) and 0.943 ± 0.035 in test [1] (agonist: MPLA […]). Moreover, the IRF reporter is 1.04 ± 0.18 in test [2] (agonist: 3'3'-cGAMP 10 ug/mL), 1.06 ± 0.049 in test [2] (agonist: LPS 0.1 ug/mL) and 0.992 ± 0.066 in test [2] (agonist: MPLA […]). In addition, the viability score in test [3] is 1 (active).

As for `CCOC(=O)C(CCc1ccccc1)NC(C)C(=O)N1Cc2ccccc2CC1C(=O)O.Cl` (stereo unspecified), the NF-kB reporter in test [1] (setting [4]) was 1.27 ± 0.31; in test [1] (agonist: LPS 0.1 ug/mL), 1.05 ± 0.057; in test [1] (agonist: MPLA […]), 0.977 ± 0.072. The IRF reporter in test [2] (agonist: 3'3'-cGAMP 10 ug/mL) came out at 0.955 ± 0.046; in test [2] (agonist: LPS 0.1 ug/mL), 1.22 ± 0.14; in test [2] (agonist: MPLA […]) it was 1.3 ± 0.13. Further, the viability score in test [3] was 0.997 (active).

Consider `CCOC(=O)[C@H](CCc1ccccc1)N[C@H]1CCc2ccccc2N(CC(=O)O)C1=O.Cl`, for which the results for the NF-kB reporter in test [1] (setting [4]), in test [1] (agonist: LPS 0.1 ug/mL) and in test [1] (agonist: MPLA […]) were 1.07 ± 0.083, 0.961 ± 0.17 and 0.987 ± 0.021, respectively. The IRF reporter was found to be 0.947 ± 0.054 in test [2] (agonist: 3'3'-cGAMP 10 ug/mL), 0.935 ± 0.076 in test [2] (agonist: LPS 0.1 ug/mL) and 0.967 ± 0.14 in test [2] (agonist: MPLA […]). The viability score in test [3] was 0.999 (active).

As for `CC(=NOCON=C(C)c1ccc(F)cc1F)c1ccc(F)cc1F`, the NF-kB reporter in test [1] (setting [4]) amounted to 0.843 ± 0.067; in test [1] (agonist: LPS 0.1 ug/mL), 0.907 ± 0.062; in test [1] (agonist: MPLA […]) it was 0.974 ± 0.086. Further, the IRF reporter in test [2] (agonist: 3'3'-cGAMP 10 ug/mL) is 0.991 ± 0.05; in test [2] (agonist: LPS 0.1 ug/mL) it was 1.39 ± 0.085; in test [2] (agonist: MPLA […]), 1.53 ± 0.15. Moreover, the viability score in test [3] is 1 (active).

In the case of `CCC(=O)Nc1ccc(NC(=O)c2ccc([N+](=O)[O-])cc2)cc1`, the NF-kB reporter in test [1] (setting [4]) is 0.982 ± 0.086; in test [1] (agonist: LPS 0.1 ug/mL), 1.05 ± 0.072; in test [1] (agonist: MPLA […]), 0.991 ± 0.14. Besides, the IRF reporter came to 0.978 ± 0.054 in test [2] (agonist: 3'3'-cGAMP 10 ug/mL), 1.43 ± 0.12 in test [2] (agonist: LPS 0.1 ug/mL) and 1.12 ± 0.075 in test [2] (agonist: MPLA […]). The viability score in test [3] is 1.01 (active).
